About 64,000 (15%) of roughly 420,000 compounds were called active. Inconclusive results (about 27%) are left out. Only a sample is shown. A number with no mark means an inactive call. The call rests on the fitted dose curve; in most records, active means well fitted inhibition curve with a large enough effect; inconclusive means small, poorly fitted or top-dose-only effect; inactive means flat fitted curve, though single readings scatter.
Assay: qHTS for Inhibitors of human tyrosyl-DNA phosphodiesterase 1 (TDP1): qHTS in cells in absence of CPT; further: nearly all actives have a fitted effect of over 55% in size
Conditions: DT40 Tdp1-/- hTDP1 cells, no CPT, ATP luminescence, 48 h; activity change, negative = growth inhibition: at 46.2 µM (top of the series)
In short: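 Growth of hTDP1-complemented DT40 Tdp1-knockout cells is measured by ATP luminescence after at least 48 hr compound exposure at 37 °C, with DMSO substituting for the 20 nM CPT used in the parallel screen.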
On the % scale 0 is the no-effect control and ±100 the full control effect; potency means the concentration at half of the fitted maximal effect.

SMILES | activity change, negative = growth inhibition [%] | Potency
CCOC(=O)c1ccc(NC(=O)Cn2cnc3cc(C)c(C)cc32)cc1 | – | 0.517 µM (active)
COc1ccc(NC(=O)CSc2nnc(-c3nnn(-c4ccc(F)cc4)c3C)o2)cc1 | -26.3 | –
COc1cccc(N2C(=O)CC(N3CCN(S(=O)(=O)c4ccccc4)CC3)C2=O)c1 (stereo not drawn) | -3.21 | –
O=C(Nc1cccnc1)c1cc2cc(Br)ccc2oc1=O | 9.72 | –
COc1cc(Cl)c(C)cc1NC(=O)CSc1nnc(CN2CCCC2)o1 | 21.9 | –
C=CCOc1ccccc1NC(=O)CN1C(=O)CNC1=O | -7.28 | –
CC(C)(C)c1ccc(SCCc2ccncc2)cc1 | – | 16.4 µM (active)
COc1ccccc1OCCC(=O)OCC(=O)NCc1ccccc1 | -7.82 | –
COc1ccc(-c2nn(-c3ccccc3)cc2/C=N/Nc2ccccn2)cc1OC | – | 5.8 µM (active)
COc1ccc(CN2C(=O)C(NC(=O)c3cccc(C)c3)(C(F)(F)F)N=C2c2ccccc2)cc1 (stereo not drawn) | – | 20.6 µM (active)
N#Cc1ccc(CSc2nnc3ccccn23)cc1 | -2.49 | –
COc1ccc(C2(Nc3cccc(F)c3)C(=O)c3ccccc3C2=O)cc1 | 5.13 | –
O=C1CC(c2ccccc2)CC2=C1C(c1ccco1)n1nc(C(F)(F)F)nc1N2 (stereo not drawn) | – | 14.1 µM (active)
Cc1cc(NC(=O)c2ccc(-c3ccc(Cl)cc3)o2)cc(-c2nc3ncccc3o2)c1O | -17.9 | –
O=C(CCCCCNC(=O)c1ccccc1)N/N=C/c1ccccc1 | -5.59 | –
COc1ccc(C2=NO[C@@H]3C(=O)N(Cc4ccccc4)C(=O)[C@H]23)cc1OC | 0.579 | –
O=C(NC(=S)NC1CCS(=O)(=O)C1)c1cccc([N+](=O)[O-])c1 (stereo not drawn) | 41.6 | –
O=C(CNC(=O)c1ccccc1Br)NNC(=O)c1cccs1 | 3.7 | –
CCCCCCCCCCCCC(NC(C)=O)(C(=O)OCC)C(=O)OCC | – | 20.6 µM (active)
Cc1ccc(S(=O)(=O)N2C3C=CC(C3)C2C(=O)O)cc1 (stereo not drawn) | -0.745 | –
O=C1C(=O)N(CCN2CCOCC2)C(c2cccc(Cl)c2)/C1=C(/O)c1ccc2c(c1)OCO2 (stereo not drawn) | 12.4 | –
C=CCOc1c2ccc(C(=O)N(CC)c3ccc(OC)cc3)cc2nn1C | -5.42 | –
CCCCN(C)CCNC(=O)CSCc1ccc(C)cc1 | 13.4 | –
CC(=O)OCC(=O)C1CCC2C3CCC4=CC(=O)CC[C@@]4(C)C3CC[C@]12C (stereo partly drawn) | -25.1 | –
CCCNC(=O)CCc1c(C)nc2c(c(C)nn2-c2ccccc2)c1C | -7.79 | –
COc1cc2c(C(=O)O)c(C)n(C)c2c2ccccc12 | 25.6 | –
CCCOc1ccc(N/C=C/C(=O)C(C)(C)C)cc1 | -17.9 | –

SMILES | activity change, negative = growth inhibition [%] | Potency
CCn1c(=S)[nH]c2cc(S(=O)(=O)N3CCOCC3)ccc21 | -10.9 | –
Cc1cc(C)c(NC(=O)CS(=O)CC(=O)Nc2cccnc2)c(C)c1 (stereo not drawn) | 0.606 | –
COc1cccc(-c2nn(C)c3sc(C(=O)N4CCN(c5ccccc5)CC4)cc23)c1 | – | 23.1 µM (active)
O=C(NCCc1ccccn1)c1cc(-c2ccc(Cl)cc2)nc2ccccc12 | – | 18.4 µM (active)
COc1ccc(OC)c(C(=O)NC2CCCc3c2cnn3-c2cc(C)cc(C)c2)c1 (stereo not drawn) | – | 16.4 µM (active)
Cc1ccc(/C=C/C(=O)O)cc1S(=O)(=O)N1CCC(Cc2ccccc2)CC1 | 4.06 | –
CCOc1ccccc1NC(=O)CCn1cnnn1 | -0.862 | –
CC(C)(O)C#Cc1ccc(C(=O)N2CCC(C(N)=O)(N3CCCCC3)CC2)cc1 | -1.61 | –
[2H]C(CCOS(N)(=O)=O)c1ccccc1 (stereo not drawn) | -7.22 | –
CC(=O)Nc1ccc(OCCC[n+]2cccc(C(=O)[O-])c2)cc1 | -4.3 | –
CS(=O)c1ccc(/C=C2\C=Cc3ccccc32)cc1 (stereo not drawn) | – | 20 µM (active)
O=C1c2ccccc2C(=O)N1CCOc1ccc(F)cc1 | -5.19 | –
O=C(CSc1nc2[nH]c(=O)[nH]c(=O)c2s1)Nc1cccc(F)c1 | -21.4 | –
Fc1ccc(CSc2nc(NCc3ccccc3)c3ccccc3n2)cc1 | – | 16.4 µM (active)
Cc1ccc(C(=O)COC(=O)c2cccc(N3C(=O)c4c(C)nc5ccccc5c4C3=O)c2)cc1C | 14.6 | –
COc1cc(/C=C/C2=CC(C)(C)NC(=S)N2)cc(OC)c1OC | -21 | –
OCCC1CN(Cc2cccn2-c2nccs2)CCN1CCc1ccccc1 (stereo not drawn) | -21.4 | –
COC(=O)c1cccc(N(C(=O)CNC(=O)c2cccs2)C(C(=O)NCC2CCCO2)c2ccc(OC)c(OC)c2)c1 (stereo not drawn) | -19.2 | –
O=C(O)c1ccccc1/C=N/Nc1ccc(S(=O)(=O)Nc2ccc(Cl)cc2)cc1[N+](=O)[O-] | 22.9 | –
COCCNc1cc(-c2c(C)noc2C)ncn1 | -8.82 | –
Cc1nn(Cc2ccc(F)cc2)c(C)c1NC(=O)c1cccnc1Cl | 0.0616 | –
CC1CC(C)(C)NC(=S)N1CCC(=O)N1CCN(Cc2ccccc2)CC1 (stereo not drawn) | -5.4 | –
O=C1NC[C@H](CCCCN2C[C@H](Cc3ccc(O)cc3)N(CC3CCCCC3)C(=O)C2=O)N(CCc2ccccc2)C1=O | -11.7 | –
CC(=O)Nc1ccccc1-c1nc(CNC(=O)c2ccc(Cl)cc2)c(C)o1 | -24.1 | –
CCOc1ccc(CC(=O)Nc2ccc(S(=O)(=O)Nc3cc(C)on3)cc2)cc1OCC | 1.83 | –
COc1ccc(CCNC(=O)COC(=O)c2ccc[nH]c2=O)cc1 | 2.84 | –

Source: PubChem BioAssay AID686978 (National Center for Advancing Translational Sciences (NCATS), 2013)
